From PubChem BioAssay (Tox21)
Inconclusive results are not listed. Active and inactive are the calls of the source. Unless noted, calls come from the whole dose curve; as a rule, active = well fitted curve in the direction sought with a large enough effect in the repeat runs; inconclusive = weak or mixed curves; inactive = no such curve, though single readings can be large; an effect the other way counts as inactive or inconclusive.

Experiments:
[1] = qHTS assay to identify small molecule antagonists of the glucocorticoid receptor (GR) signaling pathway - cell viability counter screen (AID 720693); note: nearly all actives have a fitted effect of over 55% in size
[2] = qHTS assay to identify small molecule antagonists of the androgen receptor (AR) signaling pathway - cell viability counter screen (AID 743033; note: nearly all actives have a fitted effect of over 45% in size)
[3] = molecular target: Androgen receptor (Homo sapiens) (UniProt P10275); test: qHTS assay to identify small molecule antagonists of the androgen receptor (AR) signaling pathway (AID 743035; active = well fitted inhibition curve with a large enough effect in the signal ratio in the repeat runs, not every such curve was filed as active; the % refers to the signal ratio)
Sequence of Androgen receptor (Homo sapiens) (P10275 whole entry, looked up): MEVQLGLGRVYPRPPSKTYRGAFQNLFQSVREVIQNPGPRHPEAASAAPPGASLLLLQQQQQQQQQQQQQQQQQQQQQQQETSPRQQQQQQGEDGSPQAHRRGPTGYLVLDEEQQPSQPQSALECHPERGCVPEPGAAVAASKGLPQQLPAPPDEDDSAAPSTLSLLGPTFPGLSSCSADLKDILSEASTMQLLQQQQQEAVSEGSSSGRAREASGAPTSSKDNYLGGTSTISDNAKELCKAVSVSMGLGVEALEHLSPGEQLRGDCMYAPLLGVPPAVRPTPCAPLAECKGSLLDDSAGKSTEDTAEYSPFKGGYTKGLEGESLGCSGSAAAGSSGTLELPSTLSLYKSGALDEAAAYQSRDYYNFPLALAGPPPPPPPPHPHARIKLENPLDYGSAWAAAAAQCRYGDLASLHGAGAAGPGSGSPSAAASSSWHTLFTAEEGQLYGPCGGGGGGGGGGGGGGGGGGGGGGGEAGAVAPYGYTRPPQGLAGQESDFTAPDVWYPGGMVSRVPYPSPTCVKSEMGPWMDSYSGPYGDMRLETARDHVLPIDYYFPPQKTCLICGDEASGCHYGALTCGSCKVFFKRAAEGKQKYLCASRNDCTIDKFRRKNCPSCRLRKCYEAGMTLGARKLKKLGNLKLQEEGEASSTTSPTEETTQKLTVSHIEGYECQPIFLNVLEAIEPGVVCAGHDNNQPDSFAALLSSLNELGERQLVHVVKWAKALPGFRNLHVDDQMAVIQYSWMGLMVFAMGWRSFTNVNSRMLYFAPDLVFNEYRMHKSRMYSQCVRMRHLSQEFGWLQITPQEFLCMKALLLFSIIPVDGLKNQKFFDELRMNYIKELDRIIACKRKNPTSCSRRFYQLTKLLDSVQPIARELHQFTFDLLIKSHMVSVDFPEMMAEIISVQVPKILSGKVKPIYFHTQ
Method in brief: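 Antagonism is scored as loss of R1881-driven beta-lactamase reporter expression in HEK293 cells carrying the reporter under a UAS element, after 16 h co-treatment at 37C and a 2 h room-temperature FRET substrate read.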

[4] = molecular target: Androgen receptor (Homo sapiens) (UniProt P10275); test: qHTS assay to identify small molecule agonists of the androgen receptor (AR) signaling pathway (AID 743036; active = well fitted activation curve with a large enough effect in the signal ratio in the repeat runs, with a control signal flat, not every such curve was filed as active; the % refers to the signal ratio)
Method in brief: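 Fluorescence from a beta-lactamase FRET substrate served as read-out in AR-UAS-bla GripTite HEK293 cells. Cells were treated with DMSO-dissolved compounds for 16 h at 37C, then with LiveBLAzer B/G substrate for 2 h at room temperature.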

[5] = molecular target: Androgen receptor (Homo sapiens) (UniProt P10275); test: qHTS assay to identify small molecule agonists of the androgen receptor (AR) signaling pathway using the MDA cell line (AID 743040; note: nearly all actives have a fitted effect of over 20% in size)
Method in brief: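 Human breast carcinoma MDA-kb2 reporter cells (MMTV-luc, AR/GR elements) were treated for 16 h at 37C in 0% CO2 following a 5 h settling period. Signal was quantified by ONE-Glo luminescence.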

[6] = qHTS assay to identify small molecule antagonists of the androgen receptor (AR) signaling pathway using the MDA cell line - cell viability counter screen (AID 743041; note: nearly all actives have a fitted effect of over 45% in size)
Method in brief: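 Same-well cytotoxicity was assessed by CellTiter-Fluor in MDA-kb2 AR-luc cells after 16 h of compound treatment under R1881 agonism.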

[7] = molecular target: Androgen receptor (Homo sapiens) (UniProt P10275); test: qHTS assay to identify small molecule antagonists of the androgen receptor (AR) signaling pathway using the MDA cell line (AID 743042; note: nearly all actives have a fitted effect of over 55% in size)
Method in brief: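 MDA-kb2 breast carcinoma cells carrying MMTV-luciferase (AR/GR responsive) were co-treated with compounds and the agonist R1881 for 16 h at 37C. Inhibition read as ONE-Glo luminescence; CellTiter-Fluor fluorescence measured in parallel for cytotoxicity.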

[8] = qHTS assay to identify small molecule antagonists of the thyroid receptor (TR) signaling pathway - cell viability counter screen (AID 743064); note: nearly all actives have a fitted effect of over 50% in size
Method in brief: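 Fluorescence from CellTiter-Fluor, added after 23.5 h exposure at 37 °C, reported viability of GH3.TRE-Luc cells co-treated with compound and 1 nM T3. Measured in the same wells as the luciferase TR readout.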

[9] = qHTS assay to identify small molecule antagonists of the thyroid receptor (TR) signaling pathway (AID 743065); note: series mostly up to about 70 µM; nearly all actives have a fitted effect of over 55% in size
Method in brief: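 GH3.TRE-Luc rat pituitary cells (two TREs driving luciferase) were dosed with compound, then stimulated with 1 nM T3 (final) for 23.5 h at 37 C. ONE-Glo luminescence was the read-out, with CellTiter-Fluor fluorescence as the cytotoxicity counter-screen.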

[10] = tested on: thyroid hormone receptor (rat, GH3 cells); test: qHTS assay to identify small molecule agonists of the thyroid receptor (TR) signaling pathway (AID 743066; calls by dose curve)
[11] = qHTS assay to identify small molecule antagonists of the estrogen receptor alpha (ER-alpha) signaling pathway - cell viability counter screen (AID 743074; calls by dose curve;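 note: HEK293 cells carrying ER-alpha-UAS-bla reporter stimulated with 17beta-estradiol; nearly all actives have a fitted effect of over 45% in size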)
[12] = qHTS assay to identify small molecule antagonists of the estrogen receptor alpha (ER-alpha) signaling pathway using the BG1 cell line - cell viability counter screen (AID 743081);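 note: compound given together with 17beta-estradiol as the ER stimulus; series mostly up to about 70 µM; nearly all actives have a fitted effect of over 45% in size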
Aromatase (Homo sapiens) = Aromatase (Homo sapiens) (UniProt P11511); test: qHTS assay to identify aromatase inhibitors (AID 743083); note: series mostly up to about 70 µM; nearly all actives have a fitted effect of over 55% in size
Sequence of Aromatase (Homo sapiens) (P11511 whole entry, looked up): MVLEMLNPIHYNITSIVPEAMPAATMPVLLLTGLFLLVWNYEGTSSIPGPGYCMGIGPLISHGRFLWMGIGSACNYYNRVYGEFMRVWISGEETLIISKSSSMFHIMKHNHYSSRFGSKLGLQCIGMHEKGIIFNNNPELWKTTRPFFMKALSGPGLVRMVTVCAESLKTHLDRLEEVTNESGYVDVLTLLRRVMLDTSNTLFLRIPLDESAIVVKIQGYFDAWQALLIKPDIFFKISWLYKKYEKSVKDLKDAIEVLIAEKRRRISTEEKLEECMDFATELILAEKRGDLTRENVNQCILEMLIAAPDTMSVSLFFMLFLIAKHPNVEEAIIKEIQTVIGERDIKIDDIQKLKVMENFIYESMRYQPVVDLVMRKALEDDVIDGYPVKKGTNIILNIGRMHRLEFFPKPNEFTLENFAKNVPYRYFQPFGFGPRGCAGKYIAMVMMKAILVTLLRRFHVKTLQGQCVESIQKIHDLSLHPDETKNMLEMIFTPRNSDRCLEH

[13] = qHTS assay for identifying genotoxic compounds that show differential cytotoxicity against isogenic chicken DT40 cell lines with known DNA damage response pathways - Rev3 mutant cell line (AID 743014); note: nearly all actives have a fitted effect of over 55% in size; note: potency is the fitted concentration of half-maximal effect
[14] = qHTS assay for identifying genotoxic compounds that show differential cytotoxicity against isogenic chicken DT40 cell lines with known DNA damage response pathways - Rad54/Ku70 mutant cell line (AID 743015); note: nearly all actives have a fitted effect of over 60% in size; note: potency is the fitted concentration of half-maximal effect
[15] = molecular target: Estrogen receptor (Homo sapiens) (UniProt P03372); test: qHTS assay to identify small molecule antagonists of the estrogen receptor alpha (ER-alpha) signaling pathway (AID 743069; active = well fitted curve in the direction sought with a large enough effect in the signal ratio in the repeat runs, not every such curve was filed as active; the % refers to the signal ratio)
Sequence of Estrogen receptor (Homo sapiens) (P03372 whole entry, looked up): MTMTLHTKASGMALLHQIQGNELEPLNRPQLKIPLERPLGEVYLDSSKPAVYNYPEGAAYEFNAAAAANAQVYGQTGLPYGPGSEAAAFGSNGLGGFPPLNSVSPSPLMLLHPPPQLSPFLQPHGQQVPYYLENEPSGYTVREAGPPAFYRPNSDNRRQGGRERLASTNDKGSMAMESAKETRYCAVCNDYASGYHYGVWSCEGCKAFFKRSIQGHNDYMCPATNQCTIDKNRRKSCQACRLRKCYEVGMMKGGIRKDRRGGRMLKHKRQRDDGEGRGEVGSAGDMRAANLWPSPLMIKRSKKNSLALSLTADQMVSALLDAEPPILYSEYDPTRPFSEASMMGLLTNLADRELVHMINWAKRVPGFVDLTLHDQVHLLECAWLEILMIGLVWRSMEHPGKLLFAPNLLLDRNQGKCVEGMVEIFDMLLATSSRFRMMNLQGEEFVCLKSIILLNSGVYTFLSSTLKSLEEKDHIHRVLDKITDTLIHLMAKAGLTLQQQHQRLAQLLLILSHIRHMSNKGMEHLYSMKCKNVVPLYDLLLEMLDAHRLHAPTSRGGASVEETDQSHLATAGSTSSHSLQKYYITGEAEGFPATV
Method in brief: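 Reporter cells (ER-alpha-bla, HEK293 background) are conditioned overnight in stripped-serum medium (2% charcoal-stripped FBS). Compound and 17beta-estradiol exposure runs 18 hr at 37C, 5% CO2.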

[16] = molecular target: Estrogen receptor (Homo sapiens) (UniProt P03372); test: qHTS assay to identify small molecule agonists of the estrogen receptor alpha (ER-alpha) signaling pathway (AID 743075; calls by dose curve;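 note: HEK293 GripTite cells with ER-alpha and UAS-driven beta-lactamase reporter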; note: potency is the fitted concentration of half-maximal effect)
[17] = molecular target: Estrogen receptor (Homo sapiens) (UniProt P03372); test: qHTS assay to identify small molecule agonists of the estrogen receptor alpha (ER-alpha) signaling pathway using the BG1 cell line (AID 743079); note: nearly all actives have a fitted effect of over 20% in size; note: potency is the fitted concentration of half-maximal effect
[18] = qHTS assay to identify small molecule antagonists of the estrogen receptor alpha (ER-alpha) signaling pathway using the BG1 cell line (AID 743080; calls by dose curve;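 note: BG1 cells stimulated with 17beta-estradiol alongside compound; series mostly up to about 70 µM; nearly all actives have a fitted effect of over 25% in size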)
Method in brief: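 Readout is ONE-Glo luminescence, taken 30 min at room temperature after reagent addition, preceded by a CellTiter-Fluor viability read; BG1-Luc-4E2 cells had received compound and 17beta-estradiol for 21.5 h at 37 C.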

[19] = qHTS assay for identifying genotoxic compounds that show differential cytotoxicity against isogenic chicken DT40 cell lines with known DNA damage response pathways - wild type cell line (AID 743012); note: nearly all actives have a fitted effect of over 60% in size
Method in brief: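 Cells (DT40 wild type, 300/well) are treated with DMSO-dissolved compounds after a ~0.5 h pre-incubation and kept 40 h at 37 C/5% CO2. Viability is then measured by CellTiter-Glo luminescence following 30 min at room temperature.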
% is set by controls: 0 for no effect and ±100 for the full control effect.

O=S(=O)(O)SSS(=O)(=O)O
inactive: Potency [1] | outcome [2] | Potency [3] | outcome [4] | outcome [5] | outcome [6] | outcome [7] | Potency [8] | Potency [9] | Potency [10] | Potency [11] | outcome [12] | outcome (Aromatase (Homo sapiens))

CCC(C)(CCC(C)C)C(=O)[O-].CCC(C)(CCC(C)C)C(=O)[O-].[Zn+2] (stereo not drawn)
inactive: Potency [1] | Potency [13] | Potency [14] | outcome [2] | outcome [6] | Potency [8] | Potency [9] | Potency [10] | Potency [11] | outcome [12]

CC(Cl)COP(=O)(OCC(C)Cl)OCC(C)Cl (stereo not drawn)
active: Potency [13] 54.2 µM
inactive: Potency [1] | outcome [2] | outcome [6] | Potency [8] | Potency [9] | Potency [10] | Potency [15] | Potency [11] | Potency [16] | Potency [17] | outcome [18] | outcome [12] | outcome (Aromatase (Homo sapiens))

c1ccc(CNc2ncnc3nc[nH]c23)cc1
inactive: Potency [1] | outcome [2] | outcome [6] | Potency [8] | Potency [9] | Potency [10] | Potency [11] | outcome [12]
active: Potency [14] 48.6 µM

CCCCCC1Nc2cc(C(F)(F)F)c(S(N)(=O)=O)cc2S(=O)(=O)N1 (stereo not drawn)
inactive: Potency [1] | Potency [14] | outcome [2] | outcome [6] | Potency [8] | Potency [9] | Potency [10] | Potency [15] | Potency [11] | Potency [16] | Potency [17] | outcome [18] | outcome [12] | outcome (Aromatase (Homo sapiens))

O=CO
inactive: viability change, negative = cytotoxic [1] -3.59% [at 7.04 µM] | activity change, negative = cytotoxicity [2] -5.92% [at 7.04 µM] | viability change, negative = cytotoxic [6] -3.77% [at 8.47 µM] | activity change, negative = cytotoxic [8] -0.961% [at 8.44 µM] | activity, negative = inhibition [9] -3.91% [at 8.44 µM] | activation [10] 0.246% [at 8.08 µM] | activity, negative = cytotoxicity [11] 6.52% [at 6.72 µM] | activity change, negative = cytotoxicity [12] 0.807% [at 8.47 µM] | activity, negative = inhibition (Aromatase (Homo sapiens)) 10.9% [at 8.47 µM]

O=C(Oc1ccccc1C(=O)O)c1ccccc1O
active: Potency [17] 26.6 µM
inactive: Potency [1] | Potency [14] | outcome [2] | outcome [6] | Potency [8] | Potency [9] | Potency [10] | Potency [15] | Potency [11] | Potency [16] | outcome [18] | outcome [12] | outcome (Aromatase (Homo sapiens))

CC(=O)OCC(=O)[C@@]1(O)[C@H](OC(C)=O)C[C@H]2[C@@H]3CCC4=CC(=O)C=C[C@]4(C)[C@@]3(F)[C@@H](O)C[C@@]21C
inactive: Potency [1] | outcome [2] | outcome [6] | Potency [8] | Potency [9] | Potency [10] | Potency [11] | Potency [16] | outcome [12] | outcome (Aromatase (Homo sapiens))

CC(=O)OC(C)c1ccccc1 (stereo not drawn)
inactive: Potency [1] | Potency [13] | Potency [14] | outcome [2] | outcome [6] | Potency [8] | Potency [9] | Potency [10] | Potency [15] | Potency [11] | Potency [16] | Potency [17] | outcome [12] | outcome (Aromatase (Homo sapiens))

CN[C@@H]1[C@@H](O)[C@@H](O[C@@H]2[C@H](O)[C@H](O[C@H]3OC(CN)=CC[C@H]3N)[C@@H](N)C[C@H]2N)OCC1(C)O (stereo partly drawn)
inactive: Potency [19] | Potency [14] | outcome [2] | outcome [6] | Potency [8] | Potency [9] | Potency [10] | Potency [11] | outcome [12] | outcome (Aromatase (Homo sapiens))

CC(C)(C)c1ccc(C=O)cc1
inactive: Potency [19] | Potency [13] | Potency [14] | outcome [2] | outcome [6] | Potency [8] | Potency [9] | Potency [10] | Potency [15] | Potency [11] | Potency [16] | Potency [17] | outcome [12] | outcome (Aromatase (Homo sapiens))

Cc1oc(=O)oc1CN1CCN(c2cc3c(cc2F)c(=O)c(C(=O)O)c2n3C(C)S2)CC1 (stereo not drawn)
active: Potency [16] 23.9 µM [activator] | Potency [17] 8.41 µM
inactive: Potency [1] | outcome [2] | outcome [6] | Potency [10] | Potency [11] | outcome [12] | outcome (Aromatase (Homo sapiens))

C=CCOCC(CO)(COCC=C)COCC=C
inactive: Potency [1] | Potency [13] | Potency [14] | outcome [2] | outcome [6] | Potency [8] | Potency [9] | Potency [10] | Potency [15] | Potency [16] | Potency [17] | outcome [18] | outcome [12] | outcome (Aromatase (Homo sapiens))

CCOC(=O)CC(CC(=O)OCC)(OC(C)=O)C(=O)OCC
inactive: Potency [1] | Potency [13] | Potency [14] | outcome [2] | outcome [6] | Potency [8] | Potency [9] | Potency [10] | Potency [11] | outcome [12] | outcome (Aromatase (Homo sapiens))

Nc1ccc(/C=C/c2ccc(N)cc2S(=O)(=O)O)c(S(=O)(=O)O)c1
inactive: Potency [1] | outcome [2] | outcome [6] | Potency [8] | Potency [9] | Potency [10] | Potency [15] | Potency [11] | Potency [16] | Potency [17] | outcome [18] | outcome [12] | outcome (Aromatase (Homo sapiens))
